Experimental data from PubChem BioAssay AID1986 (Sanford-Burnham Center for Chemical Genomics, 2009).
Among all 290,000 compounds or so, about 890 (0.31%) were called active. Cut-off read from the data, not from the text of the source: active = inhibition mostly above about 52% (no sharp cut-off); inactive = mostly below about 76%. What follows is part of a selection rich in actives, with near analogues and random picks from the rest.

Assay: inhibitors of HIV fusion peptide binding, primary screen, biochemical, uHTS, fluorescence dequenching (AID 1986)
Settings: cell-free peptide binding, 30 min, stronger effect = higher value
[1] = measured here: repeat confirmation average inhibition, at 18.6 µM

Structure (SMILES) | inhibition (at 20 µM) | inhibition [1] [%]
CCc1ccc(N2C(=O)NC(=O)/C(=C/c3cccn3CCOc3ccc(C)cc3)C2=O)cc1 | 73.7% (inactive) | 6.1
COP(=O)(OC)C(Nc1ccccn1)c1ccccc1 (centres undefined) | -0.3% (inactive) | –
COc1ccc(N2C(=O)NC(=O)/C(=C\c3ccc([N+](=O)[O-])s3)C2=O)cc1 | 56.4% (active) | –
C=CCc1cc(C=C2C(=O)N(C)C(=O)N(C)C2=O)cc(OCC)c1OCc1ccccc1 | 11.3% (inactive) | –
O=c1[nH]c(=S)n(-c2ccc(Br)cc2)c(O)c1C=Nc1ccc(N2CCOCC2)cc1 | 24.5% (inactive) | –
COc1ccc(NC(=O)CN2C3CCC2CC(O)(c2cccnc2)C3)cc1OC (centres undefined) | -0.5% (inactive) | –
CCN(CC)c1ccc(CN(C)CCc2ccc(OC)c(OC)c2)cc1 | 0.5% (inactive) | –
CN1C(=O)C(=Cc2sc(=O)n(-c3ccccc3)c2N(C)C)C(=O)N(C)C1=O | 27.8% (inactive) | –
Cc1cccc(-n2c(O)c(C=Nc3ccc(Br)cn3)c(=O)[nH]c2=O)c1 | 144% (inactive) | –
O=C1NC(=O)N(Cc2ccc(F)cc2)C(=O)/C1=C/c1cccs1 | -3.9% (inactive) | –
COc1ccc(CN2C(=O)NC(=O)/C(=C\c3ccco3)C2=O)cc1 | 91.3% (active) | –
COc1ccc(CN2C(=O)NC(=O)/C(=C/c3ccoc3)C2=O)cc1 | 146% (inactive) | –
C=CCn1c(O)c(C(C)=NCCCn2ccnc2)c(=O)[nH]c1=O | 0.6% (inactive) | –
CCOC(=O)c1nc2ccccc2c(=O)n1-c1ccc(C)cc1 | 0.5% (inactive) | –
C=C1N2CCC(CC2)C1(O)c1ccccc1C (centres undefined) | 1.2% (inactive) | –
Cc1cccc(N2C(=O)NC(=O)/C(=C\C=C\c3ccco3)C2=O)c1 | 98.4% (active) | –
CCN(CC)C(=O)c1ccc(NC(=O)CN2CCc3cc(OC)c(OC)cc3C2)cc1 | -1.3% (inactive) | –
CN1C(=O)C(=Cc2ccc(N3CCCCCC3)cc2)C(=O)N(C)C1=O | 16.5% (inactive) | –
COc1ccc(CN2CCN(c3ccccc3)CC2)c(C)c1C | -1.3% (inactive) | –
O=C1NC(=O)N(Cc2ccccc2)C(=O)/C1=C\c1ccco1 | 65.1% (inactive) | 4.5
CNP(=O)(Oc1ccccc1)OC12CC3CC(CC(C3)C1)C2 (centres undefined) | 1.8% (inactive) | –
CCc1ccc(N2C(=O)NC(=O)/C(=C/c3cccn3CCOc3ccc(C(C)CC)cc3)C2=O)cc1 (centres undefined) | 53.2% (active) | –

Structure (SMILES) | inhibition (at 20 µM) | inhibition [1] [%]
CCCOP(=O)(OCCC)C(NC(=O)c1cc(OC)c(OC)c(OC)c1)c1ccccc1 (centres undefined) | -1.1% (inactive) | –
CCN1/C(=C\C=C\C2=[N+](CC)c3ccccc3C2(C)C)C(C)(C)c2ccccc21 | 0.5% (inactive) | –
O=C(C(Cc1ccccc1)NS(=O)(=O)c1ccc(F)cc1)N1CCC2(CC1)OCCO2 (centres undefined) | 3.1% (inactive) | –
Cc1cc2c(C(F)(F)F)cc(=O)oc2c2c1NCCC2 | 51.9% (active) | 56.2
O=C1NC(=O)N(Cc2ccccc2)C(=O)/C1=C/C=C/c1ccco1 | 146% (inactive) | –
CCOC(=O)c1sc(/N=C/c2c(O)n(-c3ccccc3)c(=O)[nH]c2=O)c(C#N)c1C | -1.7% (inactive) | –
O=c1c(C=Nc2cccnc2Cl)c(O)n(CCCCl)c(=O)n1C1CCCCC1 | 71% (active) | –
CN1CCN(Cc2cn3cccnc3n2)CC1 | -0.4% (inactive) | –
Cc1ccccc1N1C(=O)NC(=O)/C(=C\c2ccc3c(c2)CCCN3Cc2ccccc2)C1=O | 15.8% (inactive) | –
CN1/C(=C\C=C\C2=[N+](C)c3ccc4ccccc4c3C2(C)C)C(C)(C)c2ccccc21 | 65.1% (active) | 90.9
COc1cccc(C(=O)C2CCCN(C3CCOCC3)C2)c1 (centres undefined) | 0.4% (inactive) | –
CCCCn1c(O)c(C(=O)/C=C/c2c[nH]c3ccccc23)c(=O)[nH]c1=O | 97.6% (active) | –
O/N=C1/C(=C\c2ccccc2)N2CCC1CC2 | 9.6% (inactive) | –
O=c1cc(C(F)(F)F)c2cc3c4c(c2o1)CCCN4CCC3 | -0.6% (inactive) | –
Cc1ccc(N2C(=O)NC(=O)/C(=C\c3cc(C)n(-c4sc5c(c4C#N)CCCC5)c3C)C2=O)cc1 | 52.2% (active) | –
COc1cccc(N2C(=O)NC(=O)/C(=C/c3ccc([N+](=O)[O-])s3)C2=O)c1 | 45.2% (inactive) | –
Cc1cc(C)nc(N2Cc3ccccc3C2=N)n1 | -3.6% (inactive) | –
Cn1cc(C(=O)c2ccccc2)c2ccccc21 | -2% (inactive) | –
O=C1NC(=O)N(Cc2ccccc2)C(=O)/C1=C\C=C\c1ccco1 | 84.6% (inactive) | 15.8
O=C(CCc1nnc2ccc(NCc3ccccc3Cl)nn12)N1CCC2(CC1)OCCO2 | 1% (inactive) | –
Cc1cc(/C=C2\C(=O)NC(=O)N(c3ccc(Cl)cc3)C2=O)c(C)n1-c1sc2c(c1C#N)CCCC2 | 64.4% (inactive) | 9
O=C(c1cccnc1)C1CCCN(Cc2nc(-c3cnccn3)no2)C1 (centres undefined) | -0.9% (inactive) | –

Structure (SMILES) | inhibition (at 20 µM) | inhibition [1] [%]
CC(=O)c1cccc(OCC(O)CN2CC=C(c3ccccc3)CC2)c1 (centres undefined) | -1% (inactive) | –
CCOC(=O)c1c(/N=C/C2C(=O)NC(=S)NC2=O)sc(C)c1C | 30.3% (inactive) | –
O=C(/C=C/c1c[nH]c2ccccc12)c1c(O)n(CCc2ccccc2)c(=O)[nH]c1=O | 148% (inactive) | –
CN1/C(=C\C=Nc2ccccc2)C(C)(C)c2ccccc21 | 0.8% (inactive) | –
COc1ccc(/C=C2/C(=O)N(Cc3ccco3)C(=O)N(C(C)C)C2=O)cc1 | 9% (inactive) | –
CCN(CC)c1ccc(/C=C2/C(=O)NC(=O)N(CC3CCCO3)C2=O)cc1 (centres undefined) | 22.9% (inactive) | –
CCN1CCN(c2ccc(N)cc2C)CC1 | -1.1% (inactive) | –
COc1cccc(CNC(=O)CCC(=O)N2C[C@H]3C[C@H](C2)c2cccc(=O)n2C3)c1OC | 1.4% (inactive) | –
Cc1ccc(N2C(=O)NC(=O)C(CCc3ccccn3)(Cc3cccc(Cl)c3Cl)C2=O)cc1 (centres undefined) | 0.2% (inactive) | –
Cc1cc(Cl)ccc1C(=O)C1CCCN(Cc2ccon2)C1 (centres undefined) | -1.3% (inactive) | –
CC1CCC(N2CCN(C(=O)COc3ccccc3)CC2)CC1 (centres undefined) | 2.3% (inactive) | –
Cc1ccc(/C=C2/Sc3ccc(C(=O)N4CCC5(CC4)OCCO5)cc3NC2=O)cc1 | 54.6% (inactive) | 37.1
CNCCc1ccc(OC)c(OC)c1 | -0.5% (inactive) | –
NCCc1c[nH]c2ccc(OCc3ccccc3)cc12 | -1.2% (inactive) | –
Cn1cccc1/C=C1\C(=O)NC(=O)N(Cc2ccco2)C1=O | 30.6% (inactive) | –
O=C1NC(=O)N(c2ccccc2)C(=O)/C1=C\c1ccccc1[N+](=O)[O-] | 3.7% (inactive) | –
O=C1NC(=O)N(Cc2ccco2)C(=O)/C1=C\c1cccn1CCOc1ccc(Cl)cc1 | 93.3% (inactive) | 0.8
O=C(N=Nc1c(O)[nH]c(=O)[nH]c1=O)C1COc2cc3ccccc3cc2O1 (centres undefined) | 4.2% (inactive) | –
Cc1cc(/C=C2/C(=O)NC(=O)N(Cc3ccco3)C2=O)c(C)n1-c1ccccc1 | 92.7% (inactive) | 2.6
COc1ccc(CN2C(=O)NC(=O)/C(=C/c3ccc([N+](=O)[O-])o3)C2=O)cc1 | 85.6% (active) | –
CN1CCN(c2ccc([N+](=O)[O-])c(SCCO)c2)CC1 | -0.1% (inactive) | –
COc1ccc(N2C(=O)/C(=C/c3cccs3)C(=O)NC2=S)cc1 | 15.2% (inactive) | –

Structure (SMILES) | inhibition (at 20 µM) | inhibition [1] [%]
CN1C(=O)NC(=O)/C(=C/c2ccc([N+](=O)[O-])o2)C1=O | 27.7% (inactive) | –
c1cc(CCN2CCCC2)ccn1 | 1.8% (inactive) | –
CCOC(=O)c1c(C)n(C(C)C)c2ccc(OC)cc12 | -1.3% (inactive) | –
CCOC(=O)c1c(/N=C/C2C(=O)NC(=S)NC2=O)sc2c1CCC2 | 81.3% (active) | –
Cc1cccc(N=Nc2ccc(N(C)C)cc2)c1 | -1.7% (inactive) | –
COc1cc(C)c(CN2CC=C(c3ccc(F)cc3)CC2)cc1C | -1.1% (inactive) | –
Cc1ccc(-n2c(O)c(C=Nc3ccc(Br)cn3)c(=O)[nH]c2=O)cc1 | 124% (active) | –
CCOc1ccc(N2C(=O)/C(=C/c3ccco3)C(=O)NC2=S)cc1 | 31.9% (inactive) | –
CCOc1ccc(N2C(=O)/C(=C\c3cccs3)C(=O)NC2=S)cc1 | 55.7% (active) | –
O=C1NC(=O)N(Cc2ccco2)C(=O)/C1=C/C=C/c1ccco1 | 83.8% (active) | –
CC12CN3CCN(CC(C3)C1O)C2 (centres undefined) | -2.7% (inactive) | –
COc1cccc(CN2CC=C(c3ccc(F)cc3)CC2)c1 | 2.3% (inactive) | –
CCCc1cc(=O)oc2cc(OCC(=O)N3C[C@H]4C[C@@H](C3)c3cccc(=O)n3C4)ccc12 | 3% (inactive) | –
O=c1[nH]c(=S)n(-c2ccc(Cl)cc2)c(O)c1C=Nc1ccc(N2CCOCC2)cc1 | 102% (active) | 80.1
CC(Cc1ccccc1)[n+]1cc(/N=C(\N)[O-])on1 (centres undefined) | -2% (inactive) | –
CC(=O)NNC(=O)CN1C(=O)CN=C(c2ccccc2)c2cc(Br)ccc21 | 2.1% (inactive) | –
CN1CCC(=O)N(CCN=[N+]=[N-])CC1 | 1.6% (inactive) | –
Cc1cc(=O)oc2cc3c(cc12)CCCN3 | 0.7% (inactive) | –
Cn1cc(C=C(C#N)C#N)c2ccccc21 | 72.4% (active) | 90.2
Cc1ccc(-n2c(O)c(/C=C/C=Nc3ccccc3)c(=O)[nH]c2=O)cc1 | 74.3% (active) | –
CCOP(=O)(OCC)C(O)c1ccc(Br)cc1 (centres undefined) | -1% (inactive) | –
O=C(c1ccc(Cl)cc1)C12CN3CN(CN(C3)C1)C2 | 0% (inactive) | –
